The experiment deals with furin, P09958. Nature of the experiment: furin cleavage Z-score vs untreated control; higher = more cleavage, active = 3.5 or more, inactive = 1 or less, 8 variable residues between constant flanks. The method, boiled down:
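Furin cleavage was scored on 8-mer peptides joined to a cDNA oligonucleotide and bound to magnetic beads at the N-terminus. Digestion with purified furin (1:10 enzyme:substrate, 0.01 ml, 50 mM HEPES pH 7.5, CaCl2, NaCl) lasted 7.5, 15 or 30 min. Freed DNA was tagged with adapters by PCR, sequenced and counted; the cleavage Z-score is the lowess-adjusted log count versus furin-free reactions, scaled by median absolute deviation.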

The other results are listed elsewhere or left out. No count for the full screen is at hand.

Sequence of furin, P09958 (P09958 whole entry): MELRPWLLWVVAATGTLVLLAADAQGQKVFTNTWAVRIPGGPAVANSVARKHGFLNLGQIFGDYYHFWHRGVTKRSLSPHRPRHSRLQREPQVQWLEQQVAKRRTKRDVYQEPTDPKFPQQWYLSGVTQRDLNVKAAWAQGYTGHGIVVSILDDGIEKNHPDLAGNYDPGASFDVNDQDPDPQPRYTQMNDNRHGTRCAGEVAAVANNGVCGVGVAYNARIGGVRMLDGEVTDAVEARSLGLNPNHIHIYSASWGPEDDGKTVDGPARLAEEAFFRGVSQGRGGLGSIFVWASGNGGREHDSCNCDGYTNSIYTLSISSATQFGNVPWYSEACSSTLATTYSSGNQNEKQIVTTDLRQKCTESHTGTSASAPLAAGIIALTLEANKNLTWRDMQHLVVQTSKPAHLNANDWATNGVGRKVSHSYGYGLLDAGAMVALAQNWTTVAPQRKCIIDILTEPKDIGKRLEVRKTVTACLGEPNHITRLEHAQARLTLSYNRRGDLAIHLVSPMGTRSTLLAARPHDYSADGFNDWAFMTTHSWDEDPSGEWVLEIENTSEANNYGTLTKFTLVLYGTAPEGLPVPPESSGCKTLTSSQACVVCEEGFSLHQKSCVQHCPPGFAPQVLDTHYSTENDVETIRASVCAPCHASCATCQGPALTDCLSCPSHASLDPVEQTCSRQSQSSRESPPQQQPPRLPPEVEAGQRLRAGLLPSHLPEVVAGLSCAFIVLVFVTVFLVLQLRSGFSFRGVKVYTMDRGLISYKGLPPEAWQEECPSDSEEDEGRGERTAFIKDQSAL

For CASYLKGSSGAGNASASA [HC740], the “furin cleavage Z-score” value is, setting by setting: (7.5 min) -0.0827 (inactive); (15 min) -0.32 (inactive); (30 min) -1.27 (inactive).

With CAIQRLHGLSAGNASASA [HC1602], the “furin cleavage Z-score” value was -1.82 (inactive) (7.5 min), 1.34 (15 min) and -0.804 (inactive) (30 min).

For the sequence CAWVVTSTWVAGNASASA [HC2148], the “furin cleavage Z-score” value was -0.151 (inactive) (7.5 min), 0.93 (inactive) (15 min) and -1.01 (inactive) (30 min).

As for CARTNRDMHGAGNASASA [FS-3109], the “furin cleavage Z-score” value (7.5 min) is -0.446 (inactive), the “furin cleavage Z-score” value (15 min) was determined as 1.17 and the “furin cleavage Z-score” value (30 min) was -0.99 (inactive).

With CARTIRSFEGAGNASASA [FS-2240], the “furin cleavage Z-score” value runs as follows: (7.5 min) 3.24; (15 min) 4.83 (active); (30 min) 5.83 (active).

CACTMLVCGDAGNASASA [HC1526]: the “furin cleavage Z-score” value was -1.57 (inactive) (7.5 min), -1.58 (inactive) (15 min) and 0.193 (inactive) (30 min).

Take CARKRRSLGDAGNASASA [FS-2976]: the “furin cleavage Z-score” value is 11.1 (active) (7.5 min), 13.3 (active) (15 min) and 9.59 (active) (30 min).

With CASKGRRRKDAGNASASA [FS-1656], the “furin cleavage Z-score” value is, setting by setting: (7.5 min) 5.25 (active); (15 min) 6.69 (active); (30 min) 5.72 (active).

In the case of CARKRRVLTPAGNASASA [FS-2979], the “furin cleavage Z-score” value was -0.402 (inactive) (7.5 min), -0.0349 (inactive) (15 min) and -1.55 (inactive) (30 min).

Take CARKRRVRKDAGNASASA [FS-1560]: the “furin cleavage Z-score” value by setting is: (7.5 min) 8.86 (active); (15 min) 7.9 (active); (30 min) 6.61 (active).

For CARFGRQDEGAGNASASA [FS-1947], the “furin cleavage Z-score” value runs as follows: (7.5 min) -2.89 (inactive); (15 min) -0.0904 (inactive); (30 min) -0.336 (inactive).

With CAFKIRMYVGAGNASASA [HC474], the “furin cleavage Z-score” value is -0.697 (inactive) (7.5 min), 0.386 (inactive) (15 min) and -0.234 (inactive) (30 min).

For the origin of these results see the supplement of paper PMC3545927.
